# BAZ2B block: qHTS Assay for Inhibitors of BAZ2B | AlphaScreen BAZ2B-H3K14Ac peptide displacement | 360,000 compounds, 4.4% hits | Bromodomain adjacent to zinc finger domain protein 2B (Homo sapiens), Q9UIF8 | Potency, µM (titrated, usually from 114 µM), most hits filed as inhibitors | AID 504333, 2011; further: nearly all actives have a fitted effect of over 60% in size
#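 Protein-peptide AlphaScreen: BAZ2B 50 nM, b-H3K14Ac 50 nM, 1x PBS pH 7.4 + 0.01% Tween-20. Preincubation 30 min RT; cpd 30 min RT (top 110 uM); beads 20 min RT, light-protected.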
# L3MBTL1 block: qHTS Assay for the Inhibitors of L3MBTL1 | Potency, µM (highest dose often 57.1 µM), hits mostly inhibitors | AID 485360, 2010 | AlphaScreen L3MBTL1–H3K9me1 peptide binding | Lethal(3)malignant brain tumor-like protein 1 (Homo sapiens), Q9Y468 | 230,000 compounds, 0.66% hits; further: nearly all actives have a fitted effect of over 60% in size
#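 Read-out is AlphaScreen signal from streptavidin donor and nickel chelate acceptor beads (10 ug/mL final each) bridging L3MBTL1 (50 nM) and biotinylated K9-monomethylated H3(1-15) peptide (75 nM), after 30 min compound exposure at room temperature.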
# JMJD2A Tudor inh: qHTS Assay for Inhibitors of JMJD2A-Tudor Domain; Lysine-specific demethylase 4A (Homo sapiens), O75164; AlphaScreen JMJD2A-Tudor / H3K4me3 peptide binding; Potency, µM (titrated, usually from 114 µM), hits mostly inhibitors; 390,000 compounds, 4.4% hits; further: nearly all actives have a fitted effect of over 50% in size
# HP1b chromo inh: HTS for Inhibitors of HP1-beta Chromodomain Interactions with Methylated Histone Tails. Chromobox protein homolog 1 (Homo sapiens), P83916. AlphaScreen HP1-beta / biotin-H3K9me3 peptide binding. Potency, µM (doses to about 114 µM), most hits filed as inhibitors. 390,000 compounds, 0.56% hits; further: nearly all actives have a fitted effect of over 70% in size
#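 Compound inhibition of the preformed complex between 50 nM HP1-beta and 50 nM biotinylated H3K9me3 peptide was read by AlphaScreen. Buffer was PBS pH 7.4 with 0.01% Tween-20. Incubations ran 30 min at room temperature, with 10 ug/mL donor/acceptor beads.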
# Sfp PPTase inh: qHTS Assay for Inhibitors of Bacillus subtilis Sfp phosphopantetheinyl transferase (PPTase); Biochemical Sfp PPTase activity, qHTS; Potency, µM, actives largely listed as inhibitors; 4'-phosphopantetheinyl transferase ffp (Bacillus subtilis), Q9F4F7; 310,000 compounds, 3.5% hits; AID 1490, 2009;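 further: the enzyme is Sfp with the accession as filed and its product quenches rhodamine fluorescence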
#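 Buffer: 50 mM Hepes-Na pH 7.6, 10 mM MgCl2, 0.01% Nonidet P-40, 0.01% BSA. Enzyme 15 nM, pre-exposed to compound 15 min; substrates then added and fluorescence change tracked over 30 min.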
# G9a block: qHTS Assay for Inhibitors of Histone Lysine Methyltransferase G9a; Potency, µM (highest dose often 102 µM), most hits filed as inhibitors; G9a H3K9 monomethylation, AlphaScreen, 2 h; 350,000 compounds, 8.8% hits; Histone-lysine N-methyltransferase EHMT2 (Homo sapiens), Q96KQ7; further: nearly all actives have a fitted effect of over 75% in size
#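 Enzyme 20 nM + cpd, 15 min RT; add b-H3K9 pep 500 nM / SAM 20 uM; 2 h RT; anti-H3K9me1 Ab 0.5 ug/mL + SA donor / anti-rabbit acceptor beads 20 ug/mL each, 10 min; AlphaScreen read.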
# Numbers stand for hits; 0 = inactive; ? = inconclusive; - = no result given; ! = not confirmed by another sample; [ ] = another dose, or the depositor's remark. An excerpt weighted towards active compounds, which were near 12% of everything screened. The call rests on the fitted dose curve; in most records, active means well fitted curve in the direction sought with a large enough effect; inconclusive means small, poorly fitted or top-dose-only effect, or another doubt; inactive means no such curve, though single readings can be large; an effect the other way counts as inactive or inconclusive.
SMILES,BAZ2B block,L3MBTL1 block,JMJD2A Tudor inh,HP1b chromo inh,Sfp PPTase inh,G9a block
COCC(C)NCC(=O)NC(C)CCc1ccccc1 (stereo not given),56.2µM,0,1µM,0,0,8.91µM
COc1ccc(-n2c(=O)c3c4c(sc3n(Cc3ccccc3)c2=O)CCC4)c(OC)c1,0,-,0,0,-,?
Cc1nn(-c2ccccc2)c(OC(=O)C(C)(C)C)c1Sc1ccccc1,0,-,?,0,-,4µM
CCCC(=O)Nc1ccc(NC(=O)c2ccccn2)cn1,0,0,3.2µM,0,0,?
COc1cccc(C(=O)Nc2ccc(NC(C)=O)cn2)c1,0,0,0,0,0,0
O=C(O)C1Nc2c(O)cccc2C2C=CCC12 (stereo not given),1.6µM,1µM,2.5µM,28µM,0,10µM
Cc1ccc2[nH]c(=O)c(CN(Cc3nnnn3C3CCCC3)C3CCCCC3)cc2c1,0,0,0,0,0,0
COc1ccc(N2CCN(C(=O)c3cn(C4CCCC4)c(=O)c4c3c3ccccc3n4C)CC2)cc1,?,-,14µM,?,0,32µM
Cc1cc(C)c2sc(C)[n+](CCCS(=O)(=O)[O-])c2c1,0,?,0,0,2.5µM,0
CCN1C(=O)/C(=C/C=C2/Sc3ccc4ccccc4c3N2CCO)SC1=S,?,0,0,0,50µM,0
O=C1CSC(c2cccc([N+](=O)[O-])c2)N1CCN1CCCCC1 (stereo not given),0,0,0,0,0,0
Cc1ccc(Cl)cc1NC(=O)c1oc2ccc(S(=O)(=O)N(C)C3CCCCC3)cc2c1C,0,-,0,0,-,0
O=c1cc(-c2ccccc2Cl)oc2ccc([N+](=O)[O-])c(O)c12,?,0,0,0,0,50.1µM!
O=c1[nH]c(=S)c2ncn(-c3ccccc3)c2[nH]1,?,0,14µM,0,18µM,25µM
Nc1nc(CN2CCCCCC2)nc(Nc2ccccc2)n1,10µM,28.2µM,20µM,0,0,?
O=C(Nc1ccccc1C(F)(F)F)NC1(C(=O)N2CCOCC2)CCCCC1,-,-,8.91µM,0,-,-
Cc1ccccc1Nc1nc2ccccc2s1,0,0,0,0,0,0
COc1ccc(CCNc2ncnc3onc(C)c23)c(OC)c1,0,-,0,0,-,0
Cc1ccc(C)c(N2CCN(C(=O)c3cc4c(=O)n(Cc5cccs5)ccc4nc3C)CC2)c1,0,-,?,0,-,0
CCOc1ccc(C2C(C(N)=O)=C(C)Nc3nc(SCc4ccccc4F)nn32)cc1 (stereo not given),0,-,0,0,-,0
O=C(/C=C/c1ccco1)c1cccc([N+](=O)[O-])c1,-,-,35µM,?,-,-
CCOC(=O)C1CCCN(C(=O)c2ccc3c(c2)OCO3)C1 (stereo not given),0,0,0,0,0,0
COCCN1C(=O)C(O)=C(C(C)=O)C1c1ccc(OC)c(OC)c1 (stereo not given),?,0,16µM,0,0,45µM
COc1ccc(S(=O)(=O)Nc2ccc(C)c(C)c2)cc1,-,-,0,-,-,-
Cn1c(=O)c(=O)n(C)c2cc(N3CCCC3)c(NS(=O)(=O)c3ccc(Cl)cc3)cc21,0,-,0,0,0,?
SMILES,BAZ2B block,L3MBTL1 block,JMJD2A Tudor inh,HP1b chromo inh,Sfp PPTase inh,G9a block
CCN(CC)S(=O)(=O)c1ccc2c(c1)N(CC(=O)N1CCN(c3cccc(C)c3C)CC1)C(=O)CO2,0,-,0,0,-,0
C=CCn1c(C)csc1=Nc1ccccc1C,50.1µM,-,56.2µM,50.1µM,0,50.1µM
Cc1ccc(-n2c(SCC(N)=O)nnc2-c2ccccn2)cc1,25µM,-,?,0,0,0[12.7 µM]
Cc1cc(C)cc(NC(=O)N2CCN(C(=O)c3nsc4ccccc34)CC2)c1,0,-,0,0,-,0
CC(C)c1ccc(CNc2ccc3c(c2)ncn3C)cc1,39.8µM,-,?,0,0,?
Cc1ccc(NC2CCCN(C(=O)CCN3CCCCO3)C2)cc1C (stereo not given),0,-,0,0,0,31.6µM
Cc1ccc(-c2cnc(C3CC3)o2)cc1S(=O)(=O)Nc1ccc(F)cc1Cl,?,-,0,0,-,0[12.7 µM]
O=C(NCCC1CCCC1)c1cccs1,0,?,0,0,0,0
COc1cccc(NC(=O)CCC(=O)N2Cc3ccccc3Oc3ncccc32)c1,0,-,0,0,-,0
O=c1c2c3c(sc2n(CCN2CCOCC2)c(=O)n1Cc1ccco1)CCCCC3,0,0,89µM,0,45µM,0
CCc1nc(SC)ncc1C(=O)N1CCN(c2cc(C)ccc2C)CC1,0,-,0,0,-,0
Cc1ccc(OCCn2c(-c3ccc(Br)cc3)nc3ccccc3c2=O)cc1C,0,-,0,0,-,0
CCOCCc1nn2c(=O)cc(COC(=O)c3ccccc3NC(=O)c3ccc(C)cc3)nc2s1,0,-,0,0,-,0
CCCC(=O)NC(c1ccc(OC)c(OC)c1)c1cc(Cl)c2cccnc2c1O (stereo not given),0,0,0,0,?,-
COc1ccc(NC(=O)c2c(NCc3cccs3)sc3c2CCCC3)c(OC)c1,?,-,?,0,-,?
O=C(CCCCn1c(=O)c2ccccc2n(Cc2ccc(Cl)cc2)c1=O)NCc1ccccc1Cl,0,-,0,0,-,0
O=C(CSc1nnc(CNc2ccc(F)cc2)n1Cc1ccco1)N1CCOCC1,0,0,0,0,0,?
CCN(c1ccccc1)S(=O)(=O)c1ccc(Cl)c(NC(=O)COC(=O)c2ccc(O)cc2)c1,0,0,0,?,0,0
Cc1cc(-c2n[nH]c(=S)n2/N=C/C=C/c2ccco2)n[nH]1,50µM,0,2.8µM,0,56µM,2.5µM
Cc1cccc(CC(=O)Nc2ccc3nc(N4CCC(C)CC4)cc(C)c3c2)c1,0,-,0,0,-,0
O=C(COC(=O)CCN1C(=O)/C(=C\C=C\c2ccccc2)SC1=S)Nc1cc(F)ccc1F,20µM,0[11.4 µM],40µM,?,0,?
Cc1nc2ccccn2c1C(=O)NNC(=S)Nc1ccccc1,0,0,0,0,0,0
CC(C)NC(=O)c1onc(CSc2nc3ccccc3[nH]2)c1C(=O)NC(C)C,0,0,0,0,0,50µM
Cc1ccc(OCC(=O)N(Cc2cccs2)C2CCS(=O)(=O)C2)cc1 (stereo not given),0,0,0,0,0,0
CCN(CC)S(=O)(=O)c1ccc2c(c1)c(=O)c(C(=O)NCc1ccccc1Cl)cn2C,-,-,0,0,-,0
Cc1cc(O)c2c(c1)OC1(C)CCC3C(C)(C)CCCC34COC2C14 (stereo not given),-,-,-,-,0,0[12.7 µM]
CN(CC(=O)Nc1cccc(F)c1)C(=O)c1cccc(-n2cccc2)c1,28µM,7.1µM,28µM,?,-,?
O=C(Nc1ccc(C(F)(F)F)cc1)C1CCCN(c2cnccn2)C1 (stereo not given),0,-,0,0,-,0

# Screens (PubChem BioAssay)
